This is an account of results in PubChem BioAssay (NCATS).

Records with an inconclusive call do not appear. Active and inactive are the calls of the source. The call rests on the fitted dose curve; in most records, active means well fitted curve in the direction sought with a large enough effect; inconclusive means small, poorly fitted or top-dose-only effect, or another doubt; inactive means no such curve, though single readings can be large; an effect the other way counts as inactive or inconclusive.

A short description of assay [1]: S16 Schwann cell viability assay (CellTiter-Glo assay) (AID 624031).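 Further: native untransfected S16 rat Schwann cells; cellular ATP luminescence as a viability measure; nearly all actives have a fitted effect of over 70% in size.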 The conditions noted are these: S16 rat Schwann cells viability, 24 h; series mostly up to 25.7 µM. The method in brief: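 Concentration-effect curves come from CellTiter-Glo luminescence of S16 rat Schwann cells after 24 h compound exposure. Each reading was normalized to DMSO wells (0%) and wells without cells, and curves were ranked by r2 and response magnitude.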

Assay [2] relates to 3D7. The assay can be described thus: qHTS profiling for inhibitors of Plasmodium falciparum proliferation (AID 504749). Further: nearly all actives have a fitted effect of over 60% in size. Further: potency means the concentration at half of the fitted maximal effect. The conditions noted are these: P. falciparum in erythrocytes, SYBR Green DNA, 72 h; series mostly up to 12.8 µM. The method in brief:
(§1)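 Quantitative HTS: compounds pinned into medium, infected erythrocytes added (0.3% parasitemia, 2.5% hematocrit), 72 h culture at 37 C under 5% CO2. Saponin/Triton lysis with SYBR Green I, overnight RT, then fluorescence read.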

The subject of assay [3] is AS120. The assay is described as above. The conditions noted are these: P. falciparum in erythrocytes, SYBR Green DNA, 72 h; series mostly up to 12.8 µM. The method in brief:
as §1

Assay [4] deals with ATS189. The assay is described as above. Particulars: P. falciparum in erythrocytes, SYBR Green DNA, 72 h; series mostly up to 12.8 µM. The method in brief:
as §1

Assay [5] has as its system CP185. Described as above. Particulars: P. falciparum in erythrocytes, SYBR Green DNA, 72 h; series mostly up to 12.8 µM. The method in brief: as §1
In assay [6] the test system is CP192. The description is as above. The conditions noted are these: P. falciparum in erythrocytes, SYBR Green DNA, 72 h; series mostly up to 12.8 µM. The method in brief:
as §1

The test system of assay [7] is CP252. Described as above. The conditions noted are these: P. falciparum in erythrocytes, SYBR Green DNA, 72 h; series mostly up to 12.8 µM. The method in brief: as §1
Assay [8] has as its system CP266. The assay is described as above. The conditions noted are these: P. falciparum in erythrocytes, SYBR Green DNA, 72 h; series mostly up to 12.8 µM. The method in brief: as §1
The subject of assay [9] is CP268. The description is as above. The conditions noted are these: P. falciparum in erythrocytes, SYBR Green DNA, 72 h; series mostly up to 12.8 µM. The method in brief:
as §1

Assay [10] concerns CP286. The description is as above. Particulars: P. falciparum in erythrocytes, SYBR Green DNA, 72 h; series mostly up to 12.8 µM. The method in brief:
as §1

In assay [11] the test system is CP297. The assay is described as above. Particulars: P. falciparum in erythrocytes, SYBR Green DNA, 72 h; series mostly up to 12.8 µM. The method in brief: as §1
The subject of assay [12] is CP315. The assay is described as above. The conditions noted are these: P. falciparum in erythrocytes, SYBR Green DNA, 72 h; series mostly up to 12.8 µM. The method in brief: as §1
In assay [13] the test system is Dd2. The assay is described as above. The conditions noted are these: P. falciparum in erythrocytes, SYBR Green DNA, 72 h; series mostly up to 12.8 µM. The method in brief:
as §1

The subject of assay [14] is ECU. The description is as above. Particulars: P. falciparum in erythrocytes, SYBR Green DNA, 72 h; series mostly up to 12.8 µM. The method in brief:
as §1

For assay [15], the system named is HB3. The description is as above. The conditions noted are these: P. falciparum in erythrocytes, SYBR Green DNA, 72 h; series mostly up to 12.8 µM. The method in brief:
as §1

Assay [16] has as its system N140. The description is as above. Particulars: P. falciparum in erythrocytes, SYBR Green DNA, 72 h; series mostly up to 12.8 µM. The method in brief:
as §1

For assay [17], the system named is PAD. The assay is described as above. The conditions noted are these: P. falciparum in erythrocytes, SYBR Green DNA, 72 h; series mostly up to 12.8 µM. The method in brief: as §1
The test system of assay [18] is PC15. The assay is described as above. Particulars: P. falciparum in erythrocytes, SYBR Green DNA, 72 h; series mostly up to 12.8 µM. The method in brief: as §1
Assay [19] has as its system TAB113. The description is as above. The conditions noted are these: P. falciparum in erythrocytes, SYBR Green DNA, 72 h; series mostly up to 12.8 µM. The method in brief:
as §1

In assay [20] the test system is W2. The description is as above. Particulars: P. falciparum in erythrocytes, SYBR Green DNA, 72 h; series mostly up to 12.8 µM. The method in brief: as §1

With `COc1c(O[C@H]2O[C@@H](CO)[C@@H](O)[C@@H](O)[C@@H]2O)cc2c(c1OC)-c1ccc(SC)c(=O)cc1[C@H](NC(C)=O)CC2`, the call in assay [1] was inactive. Moreover, the Potency result in assay [2], in [3], in [4], in assay [5], in [6] and in assay [7] was “inactive” in each case. Further, the Potency entry in [8], in assay [9], in [10], in assay [11], in assay [12] and in [13] was “inactive” in each case. Further, the Potency entry in assay [14], in assay [15], in [16], in assay [17], in assay [18] and in assay [19] was “inactive” each time. Moreover, in [20], the Potency result was “inactive”.
In the case of `CS(=O)(=O)c1ccc([C@H](O)[C@H](CF)NC(=O)C(Cl)Cl)cc1`, the result in assay [1] was inactive.
For the molecule `CCCC(=O)Nc1ccc(OC[C@@H](O)CNC(C)C)c(C(C)=O)c1`, in assay [1], the outcome was inactive.
For the molecule `CCc1c(C)[nH]c2c1C(=O)[C@H](CN1CCOCC1)CC2`, in assay [1], the call was inactive. Moreover, the Potency result in assay [2], in [3], in [4], in [5], in assay [6] and in [7] was “inactive” in each case. Further, the Potency entry in assay [8], in assay [9], in assay [10], in assay [11], in [12] and in assay [13] was “inactive” in each case. Further, the Potency entry in [14], in assay [15], in assay [16], in assay [17], in assay [18] and in assay [19] was “inactive” throughout. In addition, the Potency entry in assay [20] is “inactive”.
Take `CO[C@@H]1C[C@H](O[C@H]2[C@@H](C)[C@H](O[C@@H]3O[C@@H](C)C[C@@H](N(C)C)[C@@H]3OC(C)=O)[C@H](C)C[C@]3(CO3)C(=O)[C@H](C)[C@H](OC(C)=O)[C@H](C)[C@H](C)OC(=O)[C@@H]2C)O[C@H](C)[C@@H]1OC(C)=O`: the molecule was classed as inactive in [1]. Also, the Potency result in [2], in [3], in assay [4], in [5], in [6] and in [7] was “inactive” each time. Further, the Potency result in assay [8], in [9], in assay [10], in [11], in [12] and in assay [13] was “inactive” throughout. Moreover, the Potency result in assay [14], in [15], in assay [16], in assay [17], in assay [18] and in [19] was “inactive” each time.
On to `CC(=O)O[C@H]1C[C@@]2(C)[C@H](C[C@@H](O)[C@H]3[C@@]4(C)CC[C@@H](O)[C@@H](C)[C@H]4CC[C@@]32C)C1=C(CCC=C(C)C)C(=O)O`, for which the call in assay [1] was inactive. In addition, the Potency result in assay [2], in assay [3], in [4], in [5], in assay [6] and in [7] was “inactive” in each case. In addition, the Potency entry in [8], in assay [9], in assay [10], in assay [11], in assay [12] and in [13] was “inactive” each time. For the same molecule, the Potency result in assay [14], in assay [15], in assay [16], in assay [17], in assay [18] and in [19] was “inactive” each time. Also, in assay [20], the Potency entry was “inactive”.
`C[C@H](O)Cn1cnc2c1c(=O)n(C)c(=O)n2C`: the call in assay [1] was inactive. Besides, the Potency entry in [2], in [3], in assay [4], in assay [5], in assay [6] and in assay [7] was “inactive” each time. Further, the Potency entry in assay [8], in [9], in [10], in assay [11], in assay [12] and in assay [13] was “inactive” in each case. The Potency entry in assay [14], in assay [15], in assay [16], in assay [17], in [18] and in assay [19] was “inactive” in each case. Moreover, the Potency entry in [20] is “inactive”.
Take `CC(=O)OCC(=O)[C@@]1(O)[C@H](C)C[C@@H]2[C@H]3CCC4=CC(=O)C=C[C@]4(C)[C@]3(F)[C@@H](O)C[C@@]21C`: the call in assay [1] was inactive. For the same molecule, the Potency entry in assay [2], in assay [3], in [4], in assay [5], in assay [6] and in assay [7] was “inactive” in each case. In addition, the Potency entry in assay [8], in [9], in [10], in [11], in assay [12] and in assay [13] was “inactive” each time. The Potency entry in assay [14], in assay [15], in [16], in assay [17], in [18] and in [19] was “inactive” each time. Further, the Potency result in assay [20] is “inactive”.
For the molecule `C[N+]12CCC(CC1)[C@@H](OC(=O)C(O)(c1ccccc1)c1ccccc1)C2`, the call in assay [1] was inactive. Moreover, the Potency result in assay [2], in assay [3], in [4], in assay [5], in assay [6] and in assay [7] was “inactive” throughout. Moreover, the Potency result in assay [8], in assay [9], in assay [10], in [11], in assay [13] and in assay [14] was “inactive” throughout. In addition, the Potency entry in assay [15], in assay [16], in assay [17], in assay [18], in assay [19] and in assay [20] was “inactive” in each case.
Take `COc1ccc(OC)c([C@H](O)CNC(=O)CN)c1`: the call in assay [1] was inactive. Besides, the Potency result in assay [2], in [3], in assay [4], in assay [5], in assay [6] and in assay [7] was “inactive” throughout. For the same molecule, the Potency result in [8], in [9], in [10], in assay [11], in assay [12] and in [13] was “inactive” throughout. Further, the Potency entry in assay [14], in assay [15], in assay [16], in assay [17], in [18] and in [19] was “inactive” each time. Moreover, the Potency entry in assay [20] is “inactive”.
In the case of `CO[C@H]1[C@H](O[C@H]2O[C@@H](C)[C@@H](O[C@@H]3C[C@](C)(O)[C@H](O)[C@H](C)O3)[C@@H](N(C)C)[C@@H]2O)[C@@H](CC=O)C[C@@H](C)[C@@H](O[C@H]2CC[C@H](N(C)C)[C@H](C)O2)/C=C\C=C/C[C@@H](C)OC(=O)C[C@H]1O`, the molecule was called inactive in assay [1]. Further, the Potency entry in assay [2], in [3], in assay [4], in [6], in assay [12] and in assay [13] was “inactive” in each case. The Potency result in assay [14], in [15], in assay [16], in assay [17] and in [18] was “inactive” in each case. For the same molecule, in assay [20], the Potency is 3.22 µM (active).
With `CCN[C@@H]1C[C@H](N)[C@H](O[C@H]2OC(CN)=CC[C@H]2N)[C@@H](O)[C@H]1O[C@H]1OC[C@@](C)(O)[C@@H](NC)[C@@H]1O`, the result in [1] was inactive. Besides, the Potency entry in assay [2], in assay [3], in assay [4], in [5], in assay [6] and in assay [7] was “inactive” each time. Besides, the Potency entry in assay [8], in assay [9], in [10], in assay [11], in assay [12] and in [13] was “inactive” each time. The Potency result in assay [14], in assay [15], in assay [16], in [17], in assay [18] and in [19] was “inactive” each time. The Potency result in assay [20] is “inactive”.
In the case of `c1ccc2c(c1)CCC[C@@H]2C1=NCCN1`, in [1], the molecule was called inactive. Also, the Potency result in assay [2], in [3], in assay [4], in [5], in assay [6] and in assay [7] was “inactive” in each case. For the same molecule, the Potency entry in assay [8], in [9], in assay [10], in assay [11], in [12] and in assay [13] was “inactive” each time. Moreover, the Potency result in [14], in assay [15], in [16], in [17], in [18] and in assay [19] was “inactive” throughout. The Potency entry in [20] is “inactive”.
